Where “and” joins values, the source holds several entries; their conditions need not be identical. Identical values can stand only once. Unmarked numbers belong to inactive results. Calls of active or inactive are those of the source. No rule for the calls is given here.
Experiments:
[1] = target: Nuclear receptor subfamily 1 group I member 2 (Rattus norvegicus) (UniProt Q9R1A7); assay: qHTS assay for small molecule activators of the rat pregnane X receptor (rPXR) signaling pathway (AID 651751); details: rPXR reporter cells, luciferase (One-Glo), 24 h
[2] = qHTS assay for small molecule activators of the human pregnane X receptor (PXR) signaling pathway (AID 720659); details: DPX-2 HepG2 CYP3A4-luciferase, 24 h; series mostly up to 92.3 µM
Also: 0% is about no effect.

Nuclear receptor subfamily 1 group I member 2 (Rattus norvegicus), sequence (Q9R1A7 whole entry, looked up): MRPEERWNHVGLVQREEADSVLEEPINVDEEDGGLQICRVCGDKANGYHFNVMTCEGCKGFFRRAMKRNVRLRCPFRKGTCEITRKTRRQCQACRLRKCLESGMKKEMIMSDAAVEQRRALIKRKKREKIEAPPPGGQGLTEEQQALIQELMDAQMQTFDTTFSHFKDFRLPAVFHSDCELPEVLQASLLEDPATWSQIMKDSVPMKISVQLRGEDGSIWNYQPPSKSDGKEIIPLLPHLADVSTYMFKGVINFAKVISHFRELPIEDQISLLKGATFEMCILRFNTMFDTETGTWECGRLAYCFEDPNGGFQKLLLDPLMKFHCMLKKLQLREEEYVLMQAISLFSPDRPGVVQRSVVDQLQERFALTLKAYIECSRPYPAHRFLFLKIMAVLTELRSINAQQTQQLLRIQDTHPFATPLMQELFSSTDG

Compound | max response [1] | outcome [2]
Nc1ccc([N+](=O)[O-])cc1O | -5.85% and -4.85% | inactive
NCCO | -4.55% | inactive
O=C(Nc1ccccc1)c1cc([N+](=O)[O-])ccc1Cl | -1.59% | –
O=C(O)/C=C\C(=O)O | 4.35% | inactive
CN1CCC[C@H]1c1cccnc1 | 4.53% and 0.248% | inactive
C=CCCCCCCCCC(=O)O | 0.475% | inactive
S=c1[nH]c2ccccc2s1 | 4.63% and 1.9% | inactive
CN(C)CCC(c1ccc(Cl)cc1)c1ccccn1 (stereo not given) | 3.17% | inactive
CCCCCCCCCCCCCCCCCC(=O)O | 1.24% and 3.12% and 0.368% | inactive
COc1cc(CNC(=O)CCCC/C=C/C(C)C)ccc1O | 0.324% and -3.76% | –
O=C(O)c1ccccc1Nc1cccc(C(F)(F)F)c1 | 1.7% | inactive
CN(C)c1ccc(N=NS(=O)(=O)O)cc1 | – | inactive
CC(C)NCC(O)COc1cccc2ccccc12 (stereo not given) | 2% and 7.81% | –
O=C(O)[C@H](O)[C@@H](O)[C@H](O)[C@H](O)CO | – | inactive
Nc1nc2ccc([N+](=O)[O-])cc2s1 | -3.29% | inactive
O=C1CN(/N=C/c2ccc([N+](=O)[O-])o2)C(=O)N1 | -1.4% | inactive
CN(C)c1ccc(C(=C2C=CC(=[N+](C)C)C=C2)c2ccccc2)cc1 | – | inactive
O=C(O)c1cc(O)c(O)c(O)c1 | -9.5% | inactive
CC1(C)S[C@@H]2[C@H](NC(=O)[C@H](N)c3ccccc3)C(=O)N2[C@H]1C(=O)O | -3.75% | inactive
CC(C)OC(=O)c1cc(C(=O)OC(C)C)cc([N+](=O)[O-])c1 | 14.5% | inactive
CN1[C@@H]2CC[C@H]1CC(OC(=O)C(CO)c1ccccc1)C2 (stereo not given in full) | – | inactive
Nc1cc(-c2ccncc2)c[nH]c1=O | -2.86% | inactive
Oc1ccccc1O | 2.32% | inactive
c1ccc2sc(SSc3nc4ccccc4s3)nc2c1 | -2.5% and 11.1% | inactive
Nc1ccc(O)c([N+](=O)[O-])c1 | -2.38% and -0.765% | inactive
CCCOC(=O)c1ccc(O)cc1 | -2.03% and 0.0614% and -3.63% | –
O=C(OCc1ccccc1)c1ccccc1 | -3.55% | inactive
Nc1ccc(O)c(C(=O)O)c1 | -0.0122% and -1.86% | inactive
CCCCCCCCCCCCCCCC(=O)OC(C)C | -0.444% | inactive

Reference: PubChem BioAssay (NCATS)
